Reference: ChEMBL document CHEMBL4513216, “Probing the Open Global Health Chemical Diversity Library for Multistage-Active Starting Points for Next-Generation Antimalarials” (ACS Infect Dis, 2020)
In all, about 69,000 compounds went through this assay and about 8,600 (12%) showed an effect of 50% or more. Many of the other results were omitted from the sample, so strong results are more common in it than they were.

These compounds were tested on Plasmodium berghei (assay: Screen against P. berghei liver stage (PbLuc), transformed with Luciferase, at 10uM). Conditions: tested at 10 uM.
Type: functional, HepG2

Compound | INHIBITION
CCOc1ccc(Cl)c(C(=O)N2CCN(CC(C)(C)O)CC2)n1 | 4.52%
Cc1cc(F)c2c(c1)CCCN2Cc1cc(=O)n(C)c(=O)n1C | -14.2%
CCn1cnc(NC(=O)N2CCC(c3ccc(Cl)cc3)C2)n1 (centres undefined) | 58.2%
CC(C)(CN1CCC2(CCNCC2)CC1)N1CCOCC1 | -22.1%
Cc1nc(CC(=O)NCCN2CCC(c3ccccc3C)C2)cs1 (centres undefined) | 42.4%
CC(=O)Nc1nc(C2CCN(C(=O)c3cccnc3)CC2)cs1 | 60.8%
CCC(CC)(CNC(=O)OC(C)(C)C)NC(=O)C1CC1 | -120%
O=C1CC(c2ccsc2)c2c(n(C3CCOCC3)[nH]c2=O)N1 (centres undefined) | 19%
CC(c1cccnc1)N1CCN(CCCC#N)CC1 (centres undefined) | 41.4%
Cc1nn(C)c(N(C)C)c1CNCc1ccccc1CO | 15.3%
CC(C)c1ncc2c(n1)CN(Cc1cccc(C(N)=O)c1)CC2 | -34%
O=C1CO[C@H]2CN(C3CCOCC3)C[C@H]2N1Cc1ccc(F)cc1 | 4.82%
COC(=O)C(C)(C)S(=O)(=O)c1ccc(Br)cc1 | -1.15%
Cc1ccc(CN2CCN(c3nc4c(s3)c(C)nn4C)C(C)C2=O)cc1 (centres undefined) | 78%
COc1cccc(CN(C)C(=O)CN2CCN(CCO)CC2)c1 | 13.7%
OCC1(NCc2cnc(-c3cccs3)s2)CCOCC1 | 0.0944%
CN(CCN1CCN(c2ccccc2)CC1)C(=O)Nc1ccncc1 | 73.2%
COCCC(=O)N1C[C@@H](c2ccccc2F)[C@@]2(CCCC(=O)N2)C1 | 29.5%
NC(=O)CCN(CC(=O)NCc1cccs1)c1ccc(F)cc1 | 47.3%
CCN(C)C(=O)c1cccc(S(=O)(=O)NCCc2nc(C)cc(=O)[nH]2)c1 | 45.2%
O=C1[C@H]2CN(Cc3ccoc3)C[C@H]2CN1CCN1CCCC1 | 3.81%
O=C(CCCOCc1ccccc1)N1CCCC(c2ncc[nH]2)C1 (centres undefined) | 6.11%

Compound | INHIBITION
O=S(=O)(CC1CCOCC1)NCc1ncc(-c2ccccc2)o1 | 40.6%
O=C(C1CCCc2[nH]ncc21)N1CCCC2(C1)OCCO2 (centres undefined) | 50.8%
Cc1ncsc1-c1nnc(C2CCN(Cc3ccccc3)CC2)o1 | 27.8%
CNC(=O)CN1CCCC12CCN(Cc1c[nH]cn1)CC2 | 19.5%
CN(Cc1ccc2c(c1)OCO2)C(=O)Cn1cccnc1=O | 44.1%
CN(C)S(=O)(=O)c1ccc(=O)n(CC2CCCO2)c1 (centres undefined) | -28.9%
CC(C)(C)C(=O)NCCCC(=O)NC(C)(C)c1ccc2c(c1)OCO2 | 27.4%
CCO[C@@H]1CC[C@H]2[C@H]1OCCN2CCOCc1ccccc1 | 41.2%
Fc1ccccc1OC1CCN(CCn2cc3ccccc3n2)CC1 | 89.3%
CCn1[nH]c(C)c2c(C(F)(F)C(F)(F)F)cc(=O)nc1-2 | 50.5%
c1cncc(OCCCNC2COc3ccccc3C2)c1 (centres undefined) | 38.5%
CC(Cn1cccn1)NCc1cnc(N2CCCC2)nc1 (centres undefined) | 53.2%
CCC(=O)N1CCN(C(=O)CCn2cc(Cl)cn2)[C@H]2CS(=O)(=O)C[C@H]21 | 35.8%
Cc1noc(C)c1CC(=O)N1CCCC(Cc2ccccn2)C1 (centres undefined) | -0.6%
COCCN1C(=O)CCC12CCC(NCc1cccnc1OC)CC2 (centres undefined) | 34.6%
CCN(C(=O)Cc1ccc(NCc2ncc[nH]2)cc1)c1ccccc1 | 22.2%
CC(=O)N1CCC(NC(=O)N2CCN(c3cnccn3)CC2)CC1 | 48.2%
Cc1cc(N(C)C)nc(N2CCn3c(C)nnc3C2)n1 | 51.1%
CC(C)c1noc(CCC(=O)NC(C)c2nnc3n2CCCCC3)n1 (centres undefined) | 11.8%
CCCn1cc(-c2ccnc(NC3CCc4ccccc43)n2)c(C)n1 (centres undefined) | 82.2%
Cc1cc(NC(=O)N(CCC#N)CCCN(C)C)ccc1F | 52.6%
Cc1nc(C)n(CC2CCCN2CCC(=O)N2CCCCC2)n1 (centres undefined) | -8.11%

Compound | INHIBITION
CN(C)CC1CN(Cc2coc(-c3ccccc3Cl)n2)CCO1 (centres undefined) | 25.3%
COCCNc1nc(-c2ccc(S(=O)(=O)N3CCCCC3)cc2)cs1 | -1.16%
Cc1ccc(CN2CCCC3(CCN(S(=O)(=O)N(C)C)C3)C2)o1 (centres undefined) | 48.3%
Cc1nc(CN(C)C(=O)Nc2cccc(C)c2C)no1 | 28.1%
CC(=O)N1CCN(Cc2cccc3c2sc2ccccc23)CC(O)C1 (centres undefined) | 84.6%
O=C(CN1CCCC1Cn1cncn1)NCCc1c(F)cccc1F (centres undefined) | 57.2%
CCCc1n[nH]c(C2CN(C(=O)CCn3nc(C)cc3C)CCO2)n1 (centres undefined) | 34.6%
COCCN1CCC(CNC(=O)C2(c3ccccc3)CCC2)C1 (centres undefined) | 45.7%
Cc1oncc1C(=O)NCc1cc(=O)n2c(n1)CN(CC1CC1)CCC2 | 36.4%
O=C(NCc1cn2c(n1)CN(Cc1ccncc1)CC2)C1CCC1 | 43.9%
c1cn2c(n1)CN(CC1CC1)CC(CN1CCOCC1)C2 (centres undefined) | 42.1%
O=C(COCCOc1ccccc1)N1CCCC(n2ccnc2)C1 (centres undefined) | 15.6%
CN(C)C(=O)N1CCC2(CCCN(CCOc3ccccc3)C2)C1 (centres undefined) | -44.2%
Cc1ccc(N2CCCC(NCc3sccc3C)C2)nn1 (centres undefined) | 36.1%
COc1cccc(N2CCN(C(=O)CN(C)c3cnccn3)CC2)c1 | 35.4%
CC1CN(CCC(=O)NCCc2cccnc2)Cc2ccccc2O1 (centres undefined) | 26.1%
CC(NC(=O)C1=NN(C)C(=O)CC1)c1ccccc1Cl (centres undefined) | 35.4%
O=C(CCc1ccccc1)N1CCCCC1Cn1cccn1 (centres undefined) | 29.4%
CCCNC(=O)CNc1cc(C#N)ccc1OCC | 60.5%
CCS(=O)(=O)N1CCCC2(COCCN(c3nncs3)C2)C1 (centres undefined) | 28.2%
CCC(=O)Nc1cc(Br)cn(C)c1=O | 8.92%
Cc1cc(NC(=O)NCC2(O)CCCC2)ccn1 | 32.3%

Compound | INHIBITION
CC(=O)N1CCCC1c1cccc(Cc2ccc(F)cc2)n1 (centres undefined) | 13.6%
Cc1ccc(N2CCOCC3(CCCN(c4ncc(F)cn4)C3)C2)nn1 (centres undefined) | 14.6%
Cc1ccccc1S(=O)(=O)N[C@@H]1CC[C@@H](N2CCNC(=O)C2)[C@@H]1O | 6.65%
CC(C)CC(=O)Nc1ccc2c(c1)ncn2CC(=O)NCCN(C)C | 32.4%
CSCCC(=O)N1CCN(CC(C)(C)O)CC1 | -94.3%
CCc1nc(CC(=O)N2CCCC2Cn2cccn2)cs1 (centres undefined) | 2.61%
Cc1ccc(CN2CC3(CCN(S(=O)(=O)c4ccccc4)C3)C2)o1 | 12.4%
CSCC(C)N(C)S(=O)(=O)c1ccc(Cl)cc1C#N (centres undefined) | 50.8%
CCC1CCCN(S(=O)(=O)c2cnc3onc(C)c3c2)C1 (centres undefined) | 9%
O=c1[nH]nc2c(N3CCCCCC3)nccn12 | 47.4%
Cc1[nH]ccc1C(=O)N1CCCN1C(=O)OC(C)(C)C | 14.3%
CC(C)CNC(=O)c1cc(C2CC2)nc2onc(C3CCNCC3)c12 | 13.5%
Cc1cncc(C(=O)N2CC[C@@H]3[C@H]2CCC(=O)N3CCN(C)C)c1 | 29%
FC(F)(F)c1n[nH]c2c1CN(CCc1ccccn1)CC2 | 50%
COc1ncccc1CNC(=O)c1cnccn1 | -12%
COc1ncc(CN2CCC3(CCCN(CC4CCCCC4)C3)C2)cn1 (centres undefined) | 6.94%
CN(CCCc1cnn(C)c1)Cc1cc2n(n1)CCNC2 | 52.6%
CCN(CC)c1ccc(C(=O)NCc2cccnc2-n2cncn2)cn1 | 16.6%
COc1cccc(-c2nc3c([nH]2)CC(C)(C)CNC3=O)c1OC | 30.7%
CCN1CCCC(C)(C(=O)NCc2nncn2CCc2ccccc2)C1 (centres undefined) | 57%
Cc1nnc2n1CCN(C(=O)c1ccnc(N(C)C)c1)C2 | 21.6%
CC1(C)CNC(=O)c2nc(CCN3CCC(C(N)=O)CC3)[nH]c2C1 | 8.38%

Compound | INHIBITION
Cc1ccoc1C(=O)N1CCc2ncnc(-c3cnn(C)c3)c2CC1 | -49.8%
Cc1ccc(CC(=O)NC2CCN(c3cccc(Cl)c3)C2)cn1 (centres undefined) | 42.7%
CN(Cc1nc(Cc2ccccc2F)no1)CC1Cc2ccccc2O1 (centres undefined) | 52%
CS(=O)(=O)N1CCOCC2(CCN(Cc3ccoc3)CC2)C1 | 35.5%
O=C(N[C@H]1CCCC[C@@H]1O)c1cccc(-c2nc3ccccc3[nH]2)c1 | -13.2%
COc1ncccc1NC(=O)NCC1CC1 | 12.2%
Cc1cc(CN2CCN(C(=O)NCCc3csc(C)n3)CC2)on1 | -43.5%
COCCn1ccc2cc(NC(C)=O)ccc21 | 18.2%
Cn1cnc2c(N3CCOCC3)nc(C3CCNCC3)cc21 | -76.7%
CCNc1cc2c(nn1)CCN(C(=O)c1ccc(C(N)=O)cc1)C2 | 41.65%
CCC1CCC(CNC(=O)c2c[nH]c(=O)c(Cl)c2)CC1 (centres undefined) | 4.35%
CC(C)N1[C@H](Cn2cccn2)C[C@@H]2CN(C3CCOCC3)CC[C@@H]21 | 33%
CCn1nc2nc(SCC(=O)O)cc(C(F)F)c2c1C | 20.4%
c1ccc(CN2CCN3C[C@H](Oc4cncnc4)C[C@H]3C2)nc1 | -8.6%
CCn1nc(C(C)C)cc1C(=O)NCc1nc2ccc(OC)cc2[nH]1 | 37.6%
CC(NC(=O)Cc1cccs1)(C(N)=O)c1cccc(Cl)c1 (centres undefined) | 60%
COc1ccc(C)cc1CC(=O)NS(=O)(=O)c1ccc(C(N)=O)cc1 | -2.19%
CCOc1cc(NC(=O)N2CCC3(CCOCC3)C2)ccc1C | -38.1%
COc1cccc(N2CCN(Cc3cccc(CCN)c3)CC2=O)c1 | 35.1%
c1ccc(-c2nc3c(c(NCc4nnc5n4CCC5)n2)CCNC3)cc1 | 39.4%
CCCc1noc2ncc(C(=O)N3CCCC3c3cnn(C)c3)cc12 (centres undefined) | -29.1%
